Data on 34 compounds can be found in ChEMBL document CHEMBL1961873, “Compounds: GSK PKIS; Assays: Nanosyn kinase panel” (2012).

Chain of Fibroblast growth factor receptor 2 (Homo sapiens) (P21802 22-821 limits assumed): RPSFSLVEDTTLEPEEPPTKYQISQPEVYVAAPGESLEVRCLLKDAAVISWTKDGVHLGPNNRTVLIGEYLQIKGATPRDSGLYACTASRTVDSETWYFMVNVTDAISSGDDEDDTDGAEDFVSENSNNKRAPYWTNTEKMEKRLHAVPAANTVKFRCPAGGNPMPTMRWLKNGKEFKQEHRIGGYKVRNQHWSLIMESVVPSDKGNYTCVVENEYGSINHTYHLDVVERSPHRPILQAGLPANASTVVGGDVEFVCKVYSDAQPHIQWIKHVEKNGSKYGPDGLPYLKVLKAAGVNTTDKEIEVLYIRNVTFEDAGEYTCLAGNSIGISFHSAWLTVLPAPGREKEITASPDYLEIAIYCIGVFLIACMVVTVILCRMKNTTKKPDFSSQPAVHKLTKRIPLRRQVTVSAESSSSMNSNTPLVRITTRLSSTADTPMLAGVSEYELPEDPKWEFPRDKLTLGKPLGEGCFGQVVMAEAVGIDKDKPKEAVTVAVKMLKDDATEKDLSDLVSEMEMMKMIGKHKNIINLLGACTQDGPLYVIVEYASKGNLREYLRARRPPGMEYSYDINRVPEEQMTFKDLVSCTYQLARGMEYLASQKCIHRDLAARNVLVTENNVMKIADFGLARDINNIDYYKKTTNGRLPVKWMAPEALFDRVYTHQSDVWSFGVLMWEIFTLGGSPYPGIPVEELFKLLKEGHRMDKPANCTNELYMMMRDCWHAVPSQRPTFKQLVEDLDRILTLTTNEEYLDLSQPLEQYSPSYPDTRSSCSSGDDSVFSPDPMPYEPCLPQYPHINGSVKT

One test concerns the target Fibroblast growth factor receptor 2 (Homo sapiens) (UniProt P21802). To be noted: at 0.1 µM.
For the compound `NS(=O)(=O)c1cccc(-c2cc3ccncc3cc2OCc2ccccc2)c1`, the inhibition worked out at 9.37%.

Take `COc1cc2ncnc(Nc3ccc4c(cnn4Cc4ccccc4)c3)c2cc1OC`: the inhibition is 3.33%.

Turning to `Cc1ccc2c(c1)/C(=N/Nc1ccc(S(N)(=O)=O)cc1)C(=O)N2`, the inhibition amounted to 2.39%.

Consider `FC(F)(F)c1ccc(-c2nn3ncccc3c2-c2ccnc(Nc3ccc4c(c3)OCCO4)n2)cc1`, for which the inhibition was determined as 6.74%.

Regarding `CCCN1CCCC(c2ccc(Nc3nc(Nc4cc(F)ccc4C(N)=O)c4cc[nH]c4n3)c(OC)c2)C1` (stereo not drawn), the inhibition was 4.31%.

For `COc1cccc(-n2ncc3c(N/N=C/c4ccc(C)cc4)ncnc32)c1`, the inhibition is 9.23%.

As for `[O-][S+]1CCN(Cc2ccc(-c3ccc4ncnc(Nc5ccc(OCc6ccccc6)c(Cl)c5)c4c3)o2)CC1`, the inhibition was determined as 0.85%.

`Cc1cc(Cl)cc2c1NC(=O)C2=NNc1ccc(S(N)(=O)=O)cc1`: the inhibition is 1.45%.

Regarding `COc1ccc(-c2nn3ncccc3c2-c2ccnc(Nc3cccc(C(F)(F)F)c3)n2)cc1`, the inhibition came to 2.73%.

With `N#Cc1cccc(Nc2nccc(-c3cnn4ncccc34)n2)c1`, the inhibition amounted to 7.31%.

`Cc1ccc2c(-c3ccnc(Nc4cccc(C(F)(F)F)c4)n3)c(-c3ccccc3)nn2n1`: the inhibition was determined as 6.45%.

Consider `Cc1ccc(O)cc1Nc1ccnc2ccc(S(C)(=O)=O)cc12`, for which the inhibition was 5.74%.

Consider `Cc1ccc(Nc2ccnc(Nc3cccc(C(N)=O)c3)n2)cc1O`, for which the inhibition was 1.51%.

`O=C1Nc2ccc(-c3cccnc3)cc2C1=Cc1cc(Br)c(O)c(Br)c1`: the inhibition came out at 3.81%.

As to `COC(=O)Nc1nc2cc(Oc3ccc(NC(=O)Nc4cccc(Br)c4)cc3)ccc2[nH]1`, the inhibition stood at 1.09%.

In the case of `Cc1cc(O)cc(C)c1/C=C/c1cncc(C(=O)N(C)C)c1`, the inhibition worked out at 4.82%.

For `COc1ccc2ncnc(Nc3ccc(OCc4ccccc4)cc3)c2c1`, the inhibition was determined as 1.22%.

On to `CS(=O)(=O)Nc1cccc(-c2ccc3c(NC(=O)C4CC4)n[nH]c3c2)c1`, for which the inhibition was -3.44%.

Consider `COc1cc2ncnc(Nc3ccc(C)c(O)c3)c2cc1OC`, for which the inhibition was 5.64%.

Take `COc1cccc(-n2ncc3c(N/N=C/c4ccc(S(C)(=O)=O)cc4)ncnc32)c1`: the inhibition is -2.62%.

In the case of `Cc1nc(-c2ccccc2)n2nc(NCCCN3CCOCC3)ncc12`, the inhibition was 3.94%.

`Nc1nccc(C#Cc2cncnc2Nc2ccc(OCc3cccc(F)c3)c(Cl)c2)n1`: the inhibition turned out to be 4.45%.

As for `N#Cc1c(NC(=O)c2ccccc2F)sc2c1CCCC2`, the inhibition was -3.13%.

Regarding `CC(C)c1ccc(Nc2nccc(-c3cnn4ncccc34)n2)cc1`, the inhibition was 0.37%.

With `NS(=O)(=O)c1ccc(NC=C2C(=O)Nc3ccc4ncsc4c32)cc1`, the inhibition worked out at 31.5%.

Turning to `Cc1cc(-c2ccccn2)cc(C)c1/C=C/c1cncc(-c2nn[nH]n2)c1`, the inhibition came out at 4.22%.

Turning to `CN(c1ccc(NC(=O)Nc2ccc(OC(F)(F)F)cc2)cc1)c1ccnc(Nc2cccc(S(N)(=O)=O)c2)n1`, the inhibition turned out to be 16.2%.

As for `COc1cc(/C=N/Nc2ncnc3c2cnn3C(C)C)ccc1O`, the inhibition was 1.99%.

On to `NC(=O)c1cccc(Nc2nccc(Nc3cccc(F)c3)n2)c1`, for which the inhibition turned out to be 2.81%.

For the compound `Nc1ccc(C#Cc2cncnc2Nc2ccc(OCc3cccc(F)c3)c(Cl)c2)cc1`, the inhibition turned out to be 3.89%.

Turning to `O=C(Nc1ccc(Oc2ccc3[nH]c(NC(=O)c4ccco4)nc3c2)cc1)Nc1cc(C(F)(F)F)ccc1F`, the inhibition is -3.04%.

Regarding `CC(C)c1ccc2c(c1)NC(=O)/C2=N/Nc1ccc(S(N)(=O)=O)cc1`, the inhibition amounted to 0.48%.

Turning to `c1ccc(Cc2nc3ccc(Nc4ncnc5ccccc45)cc3[nH]2)cc1`, the inhibition came out at 5.23%.

As to `CCOc1nccc2c1nc(-c1nonc1N)n2CC`, the inhibition is 3.59%.

For the next test the target is unchanged. The note with it: at 1 µM.
In the case of `NS(=O)(=O)c1cccc(-c2cc3ccncc3cc2OCc2ccccc2)c1`, the inhibition turned out to be 15.6%.

For the compound `COc1cc2ncnc(Nc3ccc4c(cnn4Cc4ccccc4)c3)c2cc1OC`, the inhibition is 7.69%.

In the case of `Cc1ccc2c(c1)/C(=N/Nc1ccc(S(N)(=O)=O)cc1)C(=O)N2`, the inhibition was found to be 27.2%.

In the case of `FC(F)(F)c1ccc(-c2nn3ncccc3c2-c2ccnc(Nc3ccc4c(c3)OCCO4)n2)cc1`, the inhibition turned out to be 11.1%.

Consider `CCCN1CCCC(c2ccc(Nc3nc(Nc4cc(F)ccc4C(N)=O)c4cc[nH]c4n3)c(OC)c2)C1` (stereo not drawn), for which the inhibition was determined as 5.74%.

For `COc1cccc(-n2ncc3c(N/N=C/c4ccc(C)cc4)ncnc32)c1`, the inhibition was 7.12%.

With `[O-][S+]1CCN(Cc2ccc(-c3ccc4ncnc(Nc5ccc(OCc6ccccc6)c(Cl)c5)c4c3)o2)CC1`, the inhibition came out at 3.74%.

Take `Cc1cc(Cl)cc2c1NC(=O)C2=NNc1ccc(S(N)(=O)=O)cc1`: the inhibition stood at 3.49%.

In the case of `COc1ccc(-c2nn3ncccc3c2-c2ccnc(Nc3cccc(C(F)(F)F)c3)n2)cc1`, the inhibition came out at 0.17%.

Consider `N#Cc1cccc(Nc2nccc(-c3cnn4ncccc34)n2)c1`, for which the inhibition was determined as 23.4%.

Turning to `Cc1ccc2c(-c3ccnc(Nc4cccc(C(F)(F)F)c4)n3)c(-c3ccccc3)nn2n1`, the inhibition amounted to 9.52%.

`Cc1ccc(O)cc1Nc1ccnc2ccc(S(C)(=O)=O)cc12`: the inhibition came out at 14.5%.

On to `Cc1ccc(Nc2ccnc(Nc3cccc(C(N)=O)c3)n2)cc1O`, for which the inhibition worked out at 26.6%.

Turning to `O=C1Nc2ccc(-c3cccnc3)cc2C1=Cc1cc(Br)c(O)c(Br)c1`, the inhibition came to 5.51%.

Consider `COC(=O)Nc1nc2cc(Oc3ccc(NC(=O)Nc4cccc(Br)c4)cc3)ccc2[nH]1`, for which the inhibition came out at 3.33%.

`Cc1cc(O)cc(C)c1/C=C/c1cncc(C(=O)N(C)C)c1`: the inhibition worked out at 5.81%.

`COc1ccc2ncnc(Nc3ccc(OCc4ccccc4)cc3)c2c1`: the inhibition stood at 2.56%.

For the compound `CS(=O)(=O)Nc1cccc(-c2ccc3c(NC(=O)C4CC4)n[nH]c3c2)c1`, the inhibition amounted to 5.34%.

Consider `COc1cc2ncnc(Nc3ccc(C)c(O)c3)c2cc1OC`, for which the inhibition is 15.8%.

In the case of `COc1cccc(-n2ncc3c(N/N=C/c4ccc(S(C)(=O)=O)cc4)ncnc32)c1`, the inhibition was 4.85%.

Regarding `Cc1nc(-c2ccccc2)n2nc(NCCCN3CCOCC3)ncc12`, the inhibition was 11.8%.

Take `Nc1nccc(C#Cc2cncnc2Nc2ccc(OCc3cccc(F)c3)c(Cl)c2)n1`: the inhibition was determined as 8.42%.

Turning to `N#Cc1c(NC(=O)c2ccccc2F)sc2c1CCCC2`, the inhibition was -2.53%.

As for `CC(C)c1ccc(Nc2nccc(-c3cnn4ncccc34)n2)cc1`, the inhibition was 7.86%.

Regarding `NS(=O)(=O)c1ccc(NC=C2C(=O)Nc3ccc4ncsc4c32)cc1`, the inhibition worked out at 63.8%.

`Cc1cc(-c2ccccn2)cc(C)c1/C=C/c1cncc(-c2nn[nH]n2)c1`: the inhibition came to 7.33%.

Consider `CN(c1ccc(NC(=O)Nc2ccc(OC(F)(F)F)cc2)cc1)c1ccnc(Nc2cccc(S(N)(=O)=O)c2)n1`, for which the inhibition was determined as 53.9%.

`COc1cc(/C=N/Nc2ncnc3c2cnn3C(C)C)ccc1O`: the inhibition turned out to be 7.97%.

Take `NC(=O)c1cccc(Nc2nccc(Nc3cccc(F)c3)n2)c1`: the inhibition is 13%.

With `Nc1ccc(C#Cc2cncnc2Nc2ccc(OCc3cccc(F)c3)c(Cl)c2)cc1`, the inhibition worked out at 4.27%.

Take `O=C(Nc1ccc(Oc2ccc3[nH]c(NC(=O)c4ccco4)nc3c2)cc1)Nc1cc(C(F)(F)F)ccc1F`: the inhibition came to 33.2%.

Take `CC(C)c1ccc2c(c1)NC(=O)/C2=N/Nc1ccc(S(N)(=O)=O)cc1`: the inhibition was determined as 5.04%.

For the compound `c1ccc(Cc2nc3ccc(Nc4ncnc5ccccc45)cc3[nH]2)cc1`, the inhibition is 7.58%.

As to `CCOc1nccc2c1nc(-c1nonc1N)n2CC`, the inhibition came to 10.6%.
